Sampled rows, rich in hits. Any-hit rate of the full collection: about 1.2%.
NCOA1 inh: human NCOA1 inhibition. HEK293 GAL4-SRC1 luciferase reporter, luminescence. inhibition, % at 3.6 µM. AID 588354. 0.12% of 360,000 active;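 active means inhibition above the campaign mean plus 3 SD, with each screening campaign given its own cutoff, cut at about 60% in these data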
SRC2 inh: human SRC2 (NCOA2) inhibition | Q15596 | HEK293 GAL4-SRC2 luciferase reporter, luminescence | 0.17% of 370,000 active | inhibition, % at 9 µM | AID 651957;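 active means inhibition above the mean inhibition of all tested compounds plus 3 SD, set per campaign, cut at about 52% in these data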
NCOA3 inh: inhibitors of human steroid receptor coactivator 3 (SRC3). HEK293 GAL4-SRC3 luciferase reporter, luminescence. inhibition, % at 3.6 µM. 0.17% of 360,000 active;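 active means inhibition above a per-campaign cutoff, the mean of all compounds plus 3 SD, cut at about 60% in these data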;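 further: higher means less SRC3-driven luciferase light from the GAL4 reporter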
COUP-TFII inh: NR2F2 (human) inhibition, primary screen. HEK293T NGFI-A luciferase reporter, luminescence. inhibition, % at 8.6 µM. 0.7% of 370,000 active;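 active means inhibition above a per-plate cutoff, mean inhibition of test wells between control levels plus 3 SD, cut at about 38% in these data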;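 further: cells cotransfected with COUP-TFII expression vector driving the NGFI-A reporter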
Gli-Sufu block: antagonists of Gli-Sufu signaling; inhibition, % at 5 µM; AID 588413; Sufu-KO-LIGHT fibroblasts, Gli luciferase reporter luminescence; 0.74% of 340,000 active;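 active means inhibition above about 55%, limit read from the data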
LRH-1 inv ag: inverse agonists of human LRH-1 (NR5A2). O00482. HEK293T StAR-luciferase reporter, LRH-1 transfected, 24 h. inhibition, % at 3.6 µM. 0.13% of 360,000 active;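 active means inhibition above the mean inhibition of all tested compounds plus 3 SD, cut at about 73% in these data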
Target sequence (O00482 whole entry, looked up): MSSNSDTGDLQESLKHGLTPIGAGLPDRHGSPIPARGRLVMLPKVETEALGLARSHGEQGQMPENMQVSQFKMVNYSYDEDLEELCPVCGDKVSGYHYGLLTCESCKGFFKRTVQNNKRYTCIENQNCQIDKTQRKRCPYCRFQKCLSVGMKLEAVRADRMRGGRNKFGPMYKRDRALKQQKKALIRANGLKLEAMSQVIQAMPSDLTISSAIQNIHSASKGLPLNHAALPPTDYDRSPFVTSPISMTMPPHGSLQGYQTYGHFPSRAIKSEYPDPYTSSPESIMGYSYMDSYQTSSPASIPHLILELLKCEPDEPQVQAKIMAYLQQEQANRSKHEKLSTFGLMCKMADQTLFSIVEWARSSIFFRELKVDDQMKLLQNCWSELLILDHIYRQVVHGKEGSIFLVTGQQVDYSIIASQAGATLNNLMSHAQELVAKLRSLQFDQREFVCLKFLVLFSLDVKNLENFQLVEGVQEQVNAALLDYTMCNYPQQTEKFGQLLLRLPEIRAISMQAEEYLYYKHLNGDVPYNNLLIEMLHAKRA
Gli antag conf: confirmation of Gli-SUFU pathway antagonists. shares compounds with Gli-Sufu block. Sufu-KO-LIGHT cells, Gli luciferase reporter, luminescence. inhibition, % at 5 µM. 40% of 2,500 active. AID 602428;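 active means mean inhibition at 5 µM reaching about 45%, limit read from the data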
Gli cytotox: cytotoxicity counter-screen for Gli-SUFU antagonists | shares compounds with Gli-Sufu block | Sufu-KO-LIGHT cells cytotoxicity, ATP luminescence | cytotoxicity, % at 5 µM | 32% of 2,500 active;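 active means mean cytotoxicity at 5 µM above about 25%, limit read from the data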;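 further: cells exposed to compound overnight for roughly 16 to 18 hours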
Wnt3a counter: inhibits Wnt3a reporter, counter-screen for Gli-SUFU antagonists; Wnt-LIGHT cells, Wnt3a-driven luciferase reporter, luminescence; shares compounds with Gli-Sufu block; 20% of 2,500 active; inhibition, % at 6.25 µM; AID 651995;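 active means mean inhibition above about 25%, limit read from the data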
Numbers stand for hits; - = inactive; . = no result given.

SMILES	NCOA1 inh	SRC2 inh	NCOA3 inh	COUP-TFII inh	Gli-Sufu block	LRH-1 inv ag	Gli antag conf	Gli cytotox	Wnt3a counter
O=C(NCc1ccc(F)cc1)C(=O)NCC1OCCCN1S(=O)(=O)c1cccs1 (stereo not drawn)	-	-	-	-	99	-	-	-	-
CN(Cc1cnc2nc(N)nc(N)c2n1)c1ccc(C(=O)NC(CCC(=O)O)C(=O)O)c2ccccc12 (stereo not drawn)	73	-	64	-	58	-	-	29	-
Cc1c(C(=O)N2c3ccccc3Sc3ccccc32)cccc1[N+](=O)[O-]	-	-	-	-	96.1	-	-	-	-
Cc1cc(-c2n[nH]c(=S)n2N=Cc2cc(Br)ccc2F)n[nH]1	.	-	.	-	.	.	.	.	.
S=C(Nc1ccc(Cl)c(Cl)c1)Nc1nnc(-c2ccncc2)s1	.	.	.	-	.	.	.	.	.
COC(=O)c1ccc(N2CCC(c3cc(-c4ccc(OC)cc4)n[nH]3)CC2)c([N+](=O)[O-])c1	-	-	-	-	-	-	.	.	.
Cc1ccc(S(=O)(=O)NC[C@H]2CN(S(=O)(=O)c3ccc(C)cc3)[C@@H](Cc3ccccc3)CO2)cc1	.	.	.	-	.	.	.	.	.
COC(=O)c1sc(NC(=O)c2cc(-c3ccccc3)nc3ccccc23)c(C#N)c1C	-	-	-	-	69.1	-	81.7	30.9	62.3
COC(=O)c1c(-c2ccc(OC)cc2)c2c(c3c4cc(OC)ccc4n(S(=O)(=O)c4ccc(C)cc4)c13)C(=O)N(C)C2	.	-	.	-	.	.	.	.	.
CCOc1ccccc1NC(=O)CCN1CCN(S(=O)(=O)c2ccc(Br)cc2)CC1	-	-	-	-	-	-	-	-	-
N#Cc1ccc(Cn2ccc3ccc(-c4ccc5ccn(C(=O)C6CCC6)c5c4)cc32)cc1	.	-	.	-	.	.	.	.	.
CC1CCCCC1NS(=O)(=O)c1ccc(S(=O)(=O)NCc2ccncc2)cc1 (stereo not drawn)	.	.	.	.	67	.	59	-	-
Cc1cc(C(=O)CSc2nc3ccccc3c(=O)n2C)c(C)n1Cc1ccc2c(c1)OCO2	-	-	-	-	73	-	78	38	49
Cc1ccc(S(=O)(=O)N2CCCc3nc(-c4ccc(F)cc4)ccc32)cc1	.	-	.	-	.	.	.	.	.
COc1ccc(CNc2nc3ccccc3n2CCN2CCOCC2)cc1	-	-	-	-	-	-	.	.	.
COC(=O)Cc1nnn2c1[C@H](C)[C@H](C(C)(C)C)OCC2	.	-	.	-	.	.	.	.	.
CCOc1ccc(OCc2ccc(C(=O)NC(C)(C)C)o2)cc1	-	-	-	-	-	-	-	-	-
CCOC(=O)CSc1c(-c2cccs2)[nH]c2ccccc12	-	-	-	-	-	-	65	-	-
O=C(Nc1ccccc1Oc1ccccc1)NC1CCCCN(Cc2cccc(Cl)c2)C1=O (stereo not drawn)	.	-	.	-	.	.	.	.	.
O=C(Nc1ccc(C(F)(F)F)cc1)C1CCN(S(=O)(=O)c2ccc(N3CCCC3=O)cc2)CC1	-	-	-	-	77	-	79	-	-
Cc1cc(Nc2cccc(Cl)c2)nc(NCc2ccccc2)n1	-	-	-	-	74	-	52	32	-
CCOc1ccc(CN(C)c2ccc(S(=O)(=O)N3CCN(C)CC3)cc2[N+](=O)[O-])cc1OC	-	.	-	.	59	-	-	-	-
CC(C)(C)c1ccc(S(=O)(=O)NCC2CCCO2)cc1 (stereo not drawn)	-	-	-	-	62	-	-	-	-
O=C(OCc1cn(Cc2ccccc2F)nn1)N1CCOCC1	.	-	.	-	.	.	.	.	.
